PubChem BioAssay AID1645858 (Buhrlage Lab, Dana-Farber Cancer Institute and Novartis …, 2021)
Among all 47,000 compounds or so, about 330 (0.7%) were called active. Cut-off read from the data, not from the text of the source: active = inhibition above about 30%; inactive = the rest. The entries come from a sample that favours actives as a whole.

What follows are molecules tested against OTU domain-containing protein 3 (Homo sapiens) (UniProt Q5T2D3) (assay: blocks human OTUD3 ubiquitin-rhodamine cleavage (AID 1645858)). Conditions: purified OTUD3, Ub-rhodamine fluorescence, 2 h; at 25 µM; active compounds read high.
OTU domain-containing protein 3 (Homo sapiens), sequence (Q5T2D3 whole entry, looked up, the tested form may be a part): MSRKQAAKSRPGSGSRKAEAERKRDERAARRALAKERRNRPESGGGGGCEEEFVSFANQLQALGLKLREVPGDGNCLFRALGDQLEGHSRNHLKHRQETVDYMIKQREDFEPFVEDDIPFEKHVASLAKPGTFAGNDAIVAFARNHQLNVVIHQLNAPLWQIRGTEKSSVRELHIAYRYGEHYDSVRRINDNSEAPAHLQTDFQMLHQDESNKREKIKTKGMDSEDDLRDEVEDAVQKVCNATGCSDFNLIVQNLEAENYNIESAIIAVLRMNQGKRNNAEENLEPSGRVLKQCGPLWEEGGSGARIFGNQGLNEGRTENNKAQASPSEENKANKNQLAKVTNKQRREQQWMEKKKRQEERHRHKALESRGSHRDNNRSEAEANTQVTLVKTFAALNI

Row | SMILES | inhibition
1 | Cc1cc(O)c(=O)cc2c1C[C@H]1CC(C)(C)/C=C/C[C@@]3(C)Oc4cc(=O)c(O)cc(C)c4C[C@@H]3C[C@H](O)[C@]1(C)O2 | 33.2% (active)
2 | CC(C)CNC(=O)C1CCN(c2cncnc2N2CCOCC2)CC1 | 0.599% (inactive)
3 | O=C(NC1CCN(Cc2ccccc2)CC1)c1cc2cn(C3CC3)cc2s1 | -34.6% (inactive)
4 | O=C(Nc1ccccc1Cl)N1C[C@H]2C[C@H]3[C@](C1)(CN(Cc1cccnc1)S3(=O)=O)O2 | 2.31% (inactive)
5 | NC(=O)CC[C@H](NC(=O)[C@@H]1CCCN1C(=O)[C@H](Cc1ccccc1)n1c(=O)[nH]c2ccccc2c1=O)C(=O)O | -2.35% (inactive)
6 | Cc1ccc(C(=O)N2C[C@H]3NC(=O)c4ccccc4C(=O)[C@@]3(C)C2)cc1 | -0.0157% (inactive)
7 | COc1ccccc1N(CC(=O)N1c2ccccc2CC1C)S(=O)(=O)c1ccc(F)cc1 (stereo not given) | 14% (inactive)
8 | Cc1nn(-c2ccccc2)c(C)c1S(=O)(=O)N1CCN(c2ccccn2)CC1 | -4.16% (inactive)
9 | CCN1CCN(c2ccc(-c3nc(-c4ccc(C)cc4)no3)cn2)CC1 | -1.12% (inactive)
10 | CC(C)c1ncc(CN2CCC3(CC2)CN(S(C)(=O)=O)Cc2ccccc2O3)cn1 | -4.5% (inactive)
11 | O=C(NCc1cccnc1)C1CCN(c2cnc(N3CCCCCC3)nc2)CC1 | -16.6% (inactive)
12 | O=C(Cc1cc(=O)oc2cc(O)ccc12)N1CC[C@@]2(O)CCCC[C@H]2C1 | 1.08% (inactive)
13 | NC(=O)c1ccc(NC(=O)Cc2cc(-c3ccc(Cl)cc3)on2)cc1 | -10.7% (inactive)
14 | Cc1ccc(S(=O)(=O)c2cn(CC(=O)NC3CCCC3)c3nc(C)ccc3c2=O)cc1 | -8.29% (inactive)
15 | O=C(CNS(=O)(=O)/C=C/c1ccccc1)N1CCCC(c2nc3ccccc3s2)C1 (stereo not given) | -13.9% (inactive)
16 | Oc1ccc(O)c2c1C(O)CCC21Oc2cccc3cccc(c23)O1 (stereo not given) | -11.1% (inactive)
17 | Cc1noc(C)c1C1CCCN1S(=O)(=O)c1cccc(Cl)c1 (stereo not given) | 0.263% (inactive)
18 | Cc1nn(-c2ccc(F)cc2F)c2c1C(C(=O)c1cc3ccccc3o1)CC(=O)N2 (stereo not given) | -3.81% (inactive)
19 | CCn1nccc1C1CCCN1C(=O)C12CC3CC(CC(C3)C1)C2 (stereo not given) | -2.13% (inactive)
20 | COC(=O)c1ccc(NC(=O)CSc2nnc(C(C)Oc3ccccc3)n2C)cc1 (stereo not given) | -2.47% (inactive)
21 | Cc1ccc(Sc2c(C)[nH]n(-c3ccccc3)c2=O)cc1 | 7.8% (inactive)
22 | CCS(=O)(=O)N1C[C@H]2CN(Cc3ccccc3Cl)C[C@H]2C1 | -1.12% (inactive)

Row | SMILES | inhibition
23 | CC(=O)N1CCC(N2CCC[C@H]2c2nc(-c3ccc(OC4CCCCC4)nc3)no2)CC1 | -18.8% (inactive)
24 | Cc1ccc(S(=O)(=O)NCCc2nnc3ccc(SCC(=O)NCc4ccc5c(c4)OCO5)nn23)cc1 | 11.1% (inactive)
25 | Cc1nc2n(n1)CCN(C(=O)c1cc(-c3cccs3)[nH]n1)C2 | 0.034% (inactive)
26 | O=C(CSC1=NC2(CCCCC2)Nc2ccccc21)Nc1cccc(F)c1 | -11.6% (inactive)
27 | CN1CCN(c2ccc3nnc(CCC(=O)NC4CCN(Cc5ccccc5)CC4)n3n2)CC1 | 5.05% (inactive)
28 | Cc1cc(N2C(=O)c3oc4ccccc4c(=O)c3C2c2ccc(F)cc2)no1 (stereo not given) | -4.24% (inactive)
29 | CC(C)NC(=O)c1cccc(-c2noc(-c3ccccc3Br)n2)c1 | 0.0532% (inactive)
30 | COc1ccccc1Cn1cnc2c([nH]c3cc(OC)c(OC)cc32)c1=O | 0.0298% (inactive)
31 | CCC(=O)Nc1nc2cc(NC(=O)c3ccc(OC)cc3)ccc2s1 | 17.4% (inactive)
32 | N#Cc1cccc(S(=O)(=O)c2c[nH]c3ccc(Cl)cc3c2=O)c1 | -5.74% (inactive)
33 | CCCNc1c(NC(=O)C2CC(=O)N(c3ccccc3)C2)c(=O)oc2ccccc12 (stereo not given) | 21.6% (inactive)
34 | COc1ccc(/C=C/C(=O)Nc2ccc3c(c2)OCCO3)cc1Br | -13.2% (inactive)
35 | CCOC(=O)c1cc(C(=O)Nc2cccc(C(F)(F)F)c2)n2ccc(C)cc12 | -0.911% (inactive)
36 | CCCCC1CCC(C(=O)N2CCC(C3(C)NC(=O)NC3=O)CC2)CC1 (stereo not given) | 5.45% (inactive)
37 | Cc1coc2c(C)c3oc(=O)c(CC(=O)N4CC[C@@]5(O)CCCC[C@H]5C4)c(C)c3cc12 | -9.33% (inactive)
38 | Cc1noc(-c2cccn(Cc3cc(F)ccc3F)c2=O)n1 | 5.03% (inactive)
39 | N#Cc1c(N)nc2c(c1N)CC(C(F)(F)F)O2 (stereo not given) | -4.36% (inactive)
40 | Cc1cc(CN2CC[C@H]3[C@H]2CCN3S(C)(=O)=O)oc1C | -12% (inactive)
41 | CS(=O)(=O)c1ccc(C(=O)Nc2ccccc2-c2ccccc2)cc1 | 11.2% (inactive)
42 | Nc1c(C(=O)CN2CCc3ccccc32)c(=O)[nH]c(=O)n1C1CC1 | -63.2% (inactive)
43 | CN1C[C@H]2CCN(S(=O)(=O)c3ccc(OC(F)(F)F)cc3)C[C@H]21 | 5.38% (inactive)
44 | N[C@@H]1C[C@@H](Oc2cccnc2)[C@H](O)[C@H]1N1CCN(c2ccccc2)CC1 | -8.12% (inactive)

Row | SMILES | inhibition
45 | Cc1ccc(NC(=O)C2CCN(S(=O)(=O)c3cnc[nH]3)CC2)cc1Cl | -2.32% (inactive)
46 | CN1CCN(c2nc3c(s2)CN(C(=O)c2ccnn2C)CC3)CC1 | -25.7% (inactive)
47 | COc1ccc(-c2ccc(CCC(=O)NCc3ccccc3)o2)cc1 | 0.714% (inactive)
48 | Cc1cc(S(=O)(=O)N2CC=C(c3c(C)[nH]c4ccccc34)CC2)ccc1F | -29.4% (inactive)
49 | Cc1nc(NC(=O)c2ccc(F)cc2Cl)sc1-c1ccccc1 | -3.32% (inactive)
50 | COc1ccc(N2CC(C(=O)OCC(=O)Nc3ccc(F)cc3)CC2=O)cc1 (stereo not given) | -3.39% (inactive)
51 | COc1ccc(N2CC(c3nnc(NC(=O)CCc4ccccc4)s3)CC2=O)cc1 (stereo not given) | 17.9% (inactive)
52 | Cc1cc(C)nc(N(C(=O)C2CC2)c2ccc(OC(F)(F)F)cc2)n1 | -7.68% (inactive)
53 | O=S(=O)(c1cccc2cccnc12)N1CCN(C2CCCCC2)CC1 | -6.63% (inactive)
54 | Cc1nc(-c2ncc[nH]2)cc(C2CCCCN2S(=O)(=O)N(C)C)n1 (stereo not given) | -4.61% (inactive)
55 | COc1cccc(N2CCN(C(=O)c3sc4ncccc4c3-n3cccc3)CC2)c1 | 15.3% (inactive)
56 | O=C(NC(C(=O)N1CCCc2ccccc21)c1ccccc1)c1cnccn1 (stereo not given) | 14.1% (inactive)
57 | C=C1CCC2[C@](C)(CCC[C@]2(C)C(=O)OC)[C@H]1CCc1ccoc1C[N+](C)(C)Cc1ccccc1 (stereo not given in full) | 22.7% (inactive)
58 | Cc1nccc(N2CCC(Cc3cncc(-c4cnc(C)n4C)n3)C2)n1 (stereo not given) | 3.33% (inactive)
59 | COc1ccc(NC(=O)c2cn(C)nc2S(=O)(=O)N2CCCCCC2)cc1 | 11% (inactive)
60 | O=C(NCc1ccc(F)cc1)C1CCc2nc(N3CCCCC3)ncc2C1 (stereo not given) | 1.53% (inactive)
61 | COc1cccc(NC(=O)C2Cc3ccccc3N2C(=O)c2ccccc2)c1 (stereo not given) | 12% (inactive)
62 | CCCNC(=O)c1cc(N2CCCC2)n2nccc2n1 | -68.7% (inactive)
63 | COc1cc(OC)cc(-c2nnc(NC(=O)c3ccc([N+](=O)[O-])o3)o2)c1 | 40.4% (active)
64 | CSc1ncnc2c1sc1nc(-c3ccccc3)c3c(c12)CC(C)(C)OC3 | 7.31% (inactive)
65 | Clc1ccc(C2NC3=NCN(Cc4ccco4)CN3c3nc4ccccc4n32)cc1 (stereo not given) | 11.6% (inactive)
66 | CC(C)=CCC(O)C1=CC(=O)c2c(O)ccc(O)c2C1=O (stereo not given) | 94.7% (active)

Row | SMILES | inhibition
67 | CCN1C[C@@]23CN(C(=O)c4cccc(Cl)c4)C[C@@H](C[C@@H]2S1(=O)=O)O3 | 11.4% (inactive)
68 | Cn1cc(C2CCCN2C(=O)c2ccc(-n3cccn3)nc2)cn1 (stereo not given) | -5.62% (inactive)
69 | Cc1ccc(NC(=O)N2CCCC2c2cc(C)on2)c(Cl)c1 (stereo not given) | -2.99% (inactive)
70 | Clc1cc2nc(N3CCN(c4ccccn4)CC3)c3nncn3c2cc1Cl | 44.6% (active)
71 | CC(C)=CCC/C(C)=C\Cc1c(O)cc(C)c(C=O)c1O | -3.19% (inactive)
72 | Cc1ccc(S(=O)(=O)N2C[C@H]3NC(=O)c4ccccc4C(=O)[C@@]3(C)C2)cc1 | -3.74% (inactive)
73 | Cc1ccc(S(=O)(=O)c2cnc3ccccc3c2N2CCC3(CC2)OCCO3)cc1 | 1.24% (inactive)
74 | Cn1cc(C(=O)N2CCCCC2c2nc(N)ncc2-c2ccccc2)ccc1=O (stereo not given) | -2.37% (inactive)
75 | COc1ccccc1CCN[C@H]1CS(=O)(=O)C[C@@H]1S(=O)(=O)c1ccccc1 | 2.36% (inactive)
76 | COc1ccc(NC(=O)Cn2ncc3cccn3c2=O)cc1 | -2.63% (inactive)
77 | CCC(C)C1C(=O)/C(=C(\O)C2C3C(C)CC(C)CC3C=CC2C2(C)OC2C)C(=O)N1C (stereo not given) | 18.9% (inactive)
78 | CC(Oc1ccccc1)C(=O)Nc1ccc(-c2cn3cccnc3n2)cc1 (stereo not given) | 4.02% (inactive)
79 | CC(C)=CCc1cc(O)ccc1O | -3.32% (inactive)
80 | Cc1cc(Cl)ccc1NC(=O)c1ccc(=O)[nH]c1 | -2.31% (inactive)
81 | Cc1cc(-c2ccc(S(=O)(=O)Nc3cccc(CN4CCCC4)c3)s2)n[nH]1 | -13.6% (inactive)
82 | Cc1ccc(NS(=O)(=O)c2ccc3c(c2)NC(=O)CC(=O)N3)cc1F | -1.08% (inactive)
83 | COc1cccc(NC(=O)C(Sc2cccc(NC(=O)c3ccccc3F)c2)c2ccccc2)c1 (stereo not given) | 15.7% (inactive)
84 | CCNC(=O)CCc1nc2c(C)nn(-c3ccccc3)c2n(CC)c1=O | 9.41% (inactive)
85 | CC(C)Nc1ncnc2c1c(C(=O)N1CCCC1)c1ccccn12 | -56.8% (inactive)
